The values below come from ChEMBL document CHEMBL1157539, “Thousands of chemical starting points for antimalarial lead identification” (Nature, 2010).

Several values for one entry are separate records, joined by “and”; a condition that tells them apart may be missing. Identical values can stand only once. In all, about 13,000 compounds were measured (“IFI”: median about 4, highest 2% from about 17 on). Only a selection was taken, and the highest values are over-represented in it overall.

This test in a line: GSK_TCMDC: Inhibition Frequency Index (IFI). The number of non-kinase HTS assays where a compound showed > 50 % inhibition, expressed as a percentage of the number of such assays in which the compound was tested. It is filed as functional.
Take `CNCCN(C)C(=O)Oc1c(Br)c(C)nc(C)c1-c1ccc(Oc2ccc(OC(F)(F)F)cc2)cc1`: the IFI was 12.4%.
Take `O=C1Nc2cccc3c2C1(CCCCN1CC=C(c2c[nH]c4ncccc24)CC1)CCC3` (centres undefined): the IFI amounted to 4.41%.
`CN(c1cc(NC(=O)c2cccs2)ccn1)C1CCN(Cc2ccccc2)CC1` returned an IFI of 2.78%.
The same measure for `CC(=O)Nc1ccc2[nH]cc(C3CCN(CC4CCN(C(=O)/C=C/c5ccc(Cl)c(Cl)c5)CC4)CC3)c2c1`: 1.46%.
The molecule `C[C@H](Cc1ccc(OCCCCCCOc2ccccc2)cc1)NC[C@@H](O)c1cc(Br)no1` gave an IFI of 13.5%.
The same measure for `O=C1NCN(c2ccc(O)cc2)C12CCN(CCCC(c1ccc(F)cc1)c1ccc(F)cc1)CC2`: 4.32%; for `CC(Cc1ccc(OCCCCOc2ccccc2)cc1)NCCCc1nc2ccccc2[nH]1` (centres undefined): 33.3%; for `CC(Cc1ccc(OCc2ccc(CCN(C)C)cc2)cc1)NCCc1cccc(Cl)c1` (centres undefined): 5.84%.
As for `O=C(/C=C/c1ccccc1Cl)NC1CCC(CN2C3CCC2CC(c2c[nH]c4ccccc24)C3)CC1` (centres undefined), the IFI was found to be 6.38%.
Next, `O=C(NC1CCC(CN2CCC(c3c[nH]c4ccccc34)CC2)CC1)c1cc2cccc([N+](=O)[O-])c2[nH]1` (centres undefined): 3.65%; `C[C@H](Cc1ccc(OCCCCCCOc2ccccc2)cc1)NC[C@H](O)c1cccc(Cl)c1`: 7.64%.
In the case of `COc1cc(NC(=O)c2nn(CCCN3CCC4(CC3)C(=O)NCN4c3ccccc3)cc2-c2ccc(Cl)c(Cl)c2)cc(OC)c1OC`, the IFI was 15.4%.
In the case of `CC(Cc1ccc(OCCOc2ccccc2)cc1)NCC(O)c1cccc(Cl)c1` (centres undefined), the IFI worked out at 6.38%.
Take `O=C(Nc1ccc(Cl)c(Cl)c1)N1CCC(CN2CCC(c3c[nH]c4ccccc34)CC2)CC1`: the IFI is 4.23%.
The same measure for `COc1cccc(CC(C)NCC(O)c2cccc(Cl)c2)c1` (centres undefined): 1.44%; for `O=C(NCc1ccc(S(=O)(=O)N2CCC(CN3CCC(c4c[nH]c5ccccc45)CC3)CC2)s1)c1ccccc1`: 6.85%.
Consider `COc1ccc(C=CC(=O)NC2CCC(CN3CCC(c4c[nH]c5ccccc45)CC3)CC2)cc1` (centres undefined), for which the IFI was 7.19% and 5.04%.
The molecule `O=C(C=Cc1ccc(F)c(Br)c1)N1CCC(CN2CCC(c3c[nH]c4ccccc34)CC2)CC1` came in with an IFI of 6.62%.
The molecule `O=C(NCc1ccccc1)c1nn(CCCN2CCC3(CC2)C(=O)NCN3c2ccccc2)cc1-c1ccc(Cl)c(Cl)c1` came in with an IFI of 24.3%.
Next, `COc1ccc(F)cc1-c1csc(N(c2ccc(F)cc2)C2CCNCC2)n1`: 14.4%; `O=C(C=Cc1ccc(Br)cc1)NC1CCC(CN2CCC(c3c[nH]c4ccccc34)CC2)CC1` (centres undefined): 6.38%.
Turning to `Fc1ccc(N(c2nc(-c3cc(F)cc(C(F)(F)F)c3)cs2)C2CCNCC2)cc1`, the IFI came to 17.1%.
Next, `CC[C@H]1CN2CC[C@H]1C[C@H]2[C@H](O)c1cc(N2CCCC(CO)C2)nc2ccc(OC)cc12` (some centres undefined): 0%; `CC(Cc1ccc(NC(=O)CCNCc2ccccc2)cc1)NCCc1cccc(Cl)c1` (centres undefined): 32.4%.
The molecule `N#Cc1c(F)cc(N2CCC(NCC[C@H](N)Cc3ccc(F)c(F)c3)CC2)cc1F` came in with an IFI of 21.9%.
As to `O=C(c1cc(C(=O)NCc2ccc(Cl)cc2)c(=O)n(Cc2ccc(Cl)cc2)c1)c1cc(Cl)ccc1O`, the IFI is 0%.
The same measure for `O=C(Nc1cc(C(F)(F)F)cc(C(F)(F)F)c1)c1cc(Cl)ccc1O`: 33.3%; for `CCCCCCCCNCC(O)c1ccc(Cl)c(Cl)c1` (centres undefined): 11.1%.
For `CCCCCc1cc(O)c2c(c1)OC(C)(C)CC2C1=CCN(Cc2ccccc2)CC1` (centres undefined), the IFI came out at 2.86%.
As for `O=C(/C=C/c1ccccc1Cl)NC1CCC(CN2CCC(c3c[nH]c4ccccc34)CC2)CC1` (centres undefined), the IFI is 5.04% and 6.94%.
`CC(=O)N(Cc1cccc(-c2cccc(CNCc3ccc4c(c3)OCO4)c2)c1)C1CCN(Cc2ccccc2)CC1`: the IFI turned out to be 4.51%.
Take `Cc1csc(-c2ccc3[nH]cc(C4=CCN(C)CC4)c3c2)n1`: the IFI is 0%.
`CC(Cc1ccc(OCCCCOc2ccccc2)cc1)NCCc1ccccc1Cl` (centres undefined) displayed an IFI of 28%.
`CNCCCN(C)C(=O)Oc1c(Br)c(C)nc(C)c1-c1ccc(Oc2ccc(OC(F)(F)F)cc2)cc1` displayed an IFI of 7.41%.
In turn, `COc1ccc(N(c2nc(-c3cc(Cl)ccc3Cl)cs2)C2CCNCC2)cc1` returned an IFI of 23.1%.
On to `CC(Cc1ccc(NC(=O)[C@H](C)NCCc2cccc(Cl)c2)cc1)NCCc1cccc(Cl)c1` (some centres undefined), for which the IFI came to 9.35%.
As to `CNCCCCCCOc1ccc(CC(C)NCC(O)c2cccc(C(F)(F)F)c2)cc1` (centres undefined), the IFI came to 7.8%.
As for `COc1ccc(C2CNCc3c2cc(OC)c(OC)c3Cl)cc1` (centres undefined), the IFI was determined as 2.94%.
`COc1cccc(O)c1CNCC(O)c1cccc(C(F)(F)F)c1` (centres undefined): the IFI was 0.78%.
Consider `COc1cccc(CCNC(C)Cc2ccc(OCCCCOc3ccccc3)cc2)c1` (centres undefined), for which the IFI was determined as 31%.
The same measure for `N[C@@H](CCN1CCC(c2cccc(O)c2)CC1)Cc1ccc(F)c(F)c1`: 12.1%; for `COc1cccc(C(=O)C2CC2CN2CC=C(c3c(C)[nH]c4ccccc34)CC2)c1` (centres undefined): 3.74%; for `Cn1nc(C(F)(F)F)cc1-c1ccc(C(=O)NC2CCC(CN3CCC(c4c[nH]c5ccccc45)CC3)CC2)s1` (centres undefined): 6.16%.
`Cc1nc(C)c(-c2ccc(Oc3ccc(OC(F)(F)F)cc3)cc2)c(OC(=O)N(CCNC(C)C)C(C)C)c1Br` returned an IFI of 18%.
Next, `CC(Cc1ccc(NC(=O)CCCc2ccccc2)cc1)NCCc1cccc(Cl)c1` (centres undefined): 4.29%; `CCC1(C)N=C(N)N=C(N)N1c1ccc(Cl)cc1` (centres undefined): 0%; `CC[C@H]1CN2CC[C@H]1C[C@H]2[C@H](O)c1cc(-c2ccccc2C)nc2ccc(OC)cc12`: 5.44%.
On to `O=C1c2ccccc2CCC1CCN1CC=C(c2c[nH]c3ccccc23)CC1` (centres undefined), for which the IFI turned out to be 2.92%.
The same measure for `CCOC(=O)c1c(CN2CCN(C)CC2)n(Cc2ccccc2)c2cc(Br)c(O)cc12`: 5.56%.
